Here are results for 18 compounds from PubChem BioAssay (EPA / NIEHS).

The source made the active and inactive calls. The calls were made as follows: active = hit-call score of the fitted dose curve at least 0.9, where 1 is the maximum; inactive = score below 0.9.

The nature of this assay: ATG_M_32_CIS: Attagene CIS-FACTORIAL HepG2 Assay for M32 Transcription Factor (Internal Marker) (AID 2282949).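 Also: background control marker of the multiplexed CIS panel rather than a real target.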 The conditions noted are these: HepG2 Attagene cis-factorial M32 reporter, mRNA; actives raise or lower the signal. Summed up:
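HepG2 transfectants (cis-regulated reporter transcription units) dosed 24 h. Reporter mRNA by RT-PCR plus CE, analysed as gain or loss relative to DMSO.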
Turning to `NC(=O)C(F)(F)C(F)(F)C(F)(F)C(F)(F)F`, the outcome was inactive.
Then `O=P(O)(O)OCCC(F)(F)C(F)(F)C(F)(F)C(F)(F)C(F)(F)C(F)(F)F`, with “inactive”; and `CC(=O)Nc1ccc(N=Nc2cc(C)ccc2O)cc1`, with “inactive”; and `CCCCCCC(C)OC(=O)CCCCC(=O)OC(C)CCCCCC` (stereo not drawn), with “inactive”.
As for `CC(Cc1ccc(O)c(O)c1)C(C)Cc1ccc(O)c(O)c1` (stereo not drawn), the compound was classed as inactive.
In the case of `FC(F)(F)C(F)(F)C(F)(F)C(F)(F)C(F)(F)C(F)(F)C(F)(F)C(F)(F)CCS` it was “inactive”.
In the case of `FC(F)(Br)C(F)(F)C(F)(F)C(F)(F)C(F)(F)C(F)(F)Br` it was “inactive”.
Then `OCC(F)(F)C(F)(F)C(F)(F)C(F)(F)C(F)(F)C(F)F`, with “inactive”.
In the case of `COC(=O)CCC(F)(F)C(F)(F)C(F)(F)C(F)(F)F`, the outcome was inactive.
In the case of `FC(F)(F)C(F)(F)C(F)(F)N(C(F)(F)C(F)(F)C(F)(F)F)C(F)(F)C(F)(F)C(F)(F)F` it was “inactive”.
Then `FC(F)(F)C(F)(F)C(F)(F)C(F)(F)C(F)(F)C(F)(F)C(F)(F)C(F)(F)F`, with “inactive”.
Consider `c1ccc(-c2ccccc2-c2ccccc2)cc1`, for which the outcome was inactive.
Then `CCO[Si](CCC(F)(F)C(F)(F)C(F)(F)C(F)(F)C(F)(F)C(F)(F)F)(OCC)OCC`, with “inactive”; and `FC(F)(I)C(F)(F)C(F)(F)C(F)(F)I`, with “inactive”.
Then `CCCCCCCCC(F)(F)C(F)(F)C(F)(F)C(F)(F)C(F)(F)C(F)(F)F`, with “inactive”; and `FC(F)(F)C(F)(F)CNCC(F)(F)C(F)(F)F`, with “inactive”.
Then `CC/C=C\CCOC(=O)c1ccccc1`, with “inactive”; and `O=S(=O)(OCCOC(F)(F)F)C(F)(F)F`, with “inactive”.
